PMC10163288
Only a sample is shown. No count for the full screen is at hand.

B1: il10ra_site1_sap_15_mot_HHH_b2_05813_000000266_0001_1_19_H_._ems_3hC_1310_0001_af2_0001_0000600040_0000002_0_0001 (protein)
chain: SSSSADEEFEFTREKYEEARELLQNGNPEEAEEVLEEAREYLKEAGNWAALFAVEVLLKQLSSSS
B2: il10ra_site1_normal_mot_HHH_b2_02537_000000065_0001_1_20_H_._HHH_b1_07925_0001_0000100001_0000001_0 (protein)
chain: SSSSTDEVFEFTRRVIEEASELFRNGNPEEAERVLEEAREYLEELGDELALRSVEHLLRAISSSS
B3: il10ra_site1_sap_19_mot_HHH_b1_05214_000000232_0001_38_57_H_._HHH_b2_00758_0001_0000400024_0000001_0_0001 (protein)
chain: SSSSDIRELYELSREAVELRHEGNPEEAEKVVEEAEELARELNNRVLLAVIEWLREAIETSSSSS
B4: il10ra_site1_sap_16_mot_HHH_b1_06789_af2_000000041_0001_1_20_H_._HHH_b2_05269_af2_0001_0000200010_0000002_0_0001 (protein)
chain: SSSSDVEEELRELLKELEELVEEGDEEKFLRVAMEALHLAFQARDEEVLQLLWELAKELASSSSS
B5: il10ra_site1_normal_mot_HHH_b2_02693_af2_000000213_0001_19_35_H_._HHH_b2_04275_0001_0000300016_0000001_0_af2pred_0001 (protein)
chain: SSSSSSEESEELLEQLEEALRRGDEELIARLVLEIARLAEELNDKELVEELLRLLVEHQSSSSSS
B6: il10ra_site1_normal_mot_8756ee2cf497b5429c717dfc0c0bcfd6_0001_000000186_0001_1_13_H_._HHH_b2_00624_0001_0000300028_0000001_0_af2pred_0001 (protein)
chain: SSSSSEEAEELYRLLREAAELHWEGNPEEARELLEEAEELAKEAGNLNALAVIRFLLEVAGSSSS
B7: il10ra_site1_normal_mot_HHH_b2_00943_af2_000000149_0001_1_17_H_._d3c612d18aab0e0945b39b51a1e20ad4_0001_1_af2_0001_0000500040_0000001_0_af2pred_0001 (protein)
chain: SAEEVLQRQVERDPDDASALHLLLLVLAAKEGDPELVQLLRRANELSREGNPEEAREILQEAIER
B8: il10ra_site1_sap_27_mot_104c758fc23488854646035ccb2100c6_0001_000000282_0001_15_29_H_._5a9d7fc92c57439179869c3e1d567c11_0001_0001_0000100005_0000001_0_0001_af2p … (protein)
chain: SSSSSPLEKKLEATTKYLKFCLSHNDLEGIKSGLIALKQLGDESGNEEAKKVAAEVEEKLKSSSS
B9: il10ra_site1_normal_mot_HHH_b1_01779_000000096_0001_43_57_H_._HHH_b2_08219_0001_0000100005_0000001_0_af2pred_0001 (protein)
chain: SSSSNKEEAERSVRLLLELAKRLEDPERARAALRDARRTAEYVNDPELEELVEEVEREVLSSSSS
B10: il10ra_site1_sap_19_mot_HHH_b2_02053_af2_000000006_0001_3_19_H_._HHH_b1_07370_0001_0000100001_0000002_0_0001 (protein)
chain: SSSSSDEEVEELLKEAEELAEEGNPEEAAKVLLEAVRLAIQAGDEEALQKVWEVVKELAKSSSSS
B11: il10ra_site1_sap_23_mot_HHH_b2_03708_000000000_0001_1_18_H_._HHH_b1_08343_0001_0000300038_0000001_0_0001 (protein)
chain: SSSSDLEKEIFHLLIEAYHLLQRGDEEEARELLEEAKELAEELNDPALLRAVEVLLAKLDSSSSS
B12: il10ra_site1_sap_14_mot_HHH_b2_05343_000000235_0001_19_35_H_._HHH_b2_05666_0001_0000600037_0000001_0_0001 (protein)
chain: SSSSDQEFYKAVEEAIEKAIKLEKNGNPEEAERLLEEILEKAEELGNWAARWSIRHLLELLSSSS
B13: il10ra_site1_sap_19_mot_HHH_b2_05984_000000071_0001_38_52_H_._919c246ba0fc10ef4578bdc7f1052ff8_0001_0001_0000100004_0000001_0_0001 (protein)
chain: NELEEELEELVERGDEEKVAELAVKVAKEKGSFSPEQLEALRRFIEALFRDNKKVAEHLARLVID
B14: il10ra_site1_normal_mot_HHH_b2_07579_000000275_0001_1_19_H_._HHH_b1_01139_af2_0001_0000300023_0000001_0_af2pred_0001 (protein)
chain: SSSSSEEKRKVLELLRKALEIEDKEEAEKVVEEAVRLAEELNDPLAAKLAEMLLEQLEKGSSSSS
B15: il10ra_site1_sap_25_mot_HHH_b2_07388_000000275_0001_18_35_H_._7abaf38a3307e851c9e6880adce6b300_0001_1_0001_0000100003_0000001_0_0001_af2pred_0001 (protein)
chain: SSSSDEEEEEVEKLLEELEKLLERGDREEVFRLFREAARIIAELRDEEAFRRLQELLKRLFSSSS
B16: il10ra_site1_normal_mot_HHH_b2_00345_af2_000000013_0001_42_56_H_._HHH_b2_01857_0001_0000400035_0000002_0 (protein)
chain: SSSSSDEEEEEVEELLEEAKHIEDHEKRIEILLEATHLALRAQDPELVQLVWEVFHRLIRSSSSS
B17: il10ra_site1_normal_mot_HHH_b1_02062_000000185_0001_1_20_H_._HHH_b1_08089_0001_0000100003_0000001_0_af2pred_0001 (protein)
chain: SSSSDVEERVEELFEEVEELLRQGDVEEAFKVSREMIELASENQDDEAAELAREASRLFARSSSS
B18: il10ra_site1_normal_mot_HHH_b1_00999_000000080_0001_41_55_H_._HHH_b2_01363_af2_0001_0000100001_0000002_0 (protein)
chain: SSSSSSEEVEEEVERLLEEAKEIEDPEEAMRVLLEALQIALRNNNKELLQLVWRIIKELGSSSSS
B19: il10ra_site1_normal_mot_HHH_b2_03220_af2_000000223_0001_23_40_H_._HHH_b1_01843_af2_0001_0000200015_0000002_0 (protein)
chain: SSSSSSSEAEEVWRLLREALHIDDEEEVQELLEEAKRLAEELNSEVLRIVIEFLERDLSSSSSSS
B20: il10ra_site1_sap_13_mot_HHH_b2_04993_000000082_0001_43_55_H_._0a28df53656836c8faf163f96bad2529_0001_1_af2_0001_0000100004_0000002_0_0001_af2pred_0001 (protein)
chain: SSSSDEEEERLEELLEEVEELLRQGDPEEAARLLFEVAKLAAELNDDEILKLVQELVHLLFSSSS
B21: il10ra_site1_normal_mot_HHH_b2_00475_000000107_0001_44_57_H_._HHH_b1_04904_0002_0000200015_0000002_0 (protein)
chain: SSSSDIIEVLYRLQHAVAKGDEEEIEELLEELEELLKKASEEERKYIEILLHFARAQLELLSSSS
B22: il10ra_site1_normal_mot_HHH_b2_02337_000000026_0001_38_52_H_._HHH_b1_01890_af2_0001_0000100004_0000001_1 (protein)
chain: SSSSDEEEKAEELIREAEELAENGNPEEAARVAQEALRLILELGDEEALQLLWEAVRRLARSSSS
B23: il10ra_site1_sap_21_mot_HHH_b1_06914_000000280_0001_1_18_H_._HHH_b2_08153_0001_0000400035_0000001_0_0001 (protein)
chain: SSSSSREELREEVEEVIEELEEKNDTKLLHRLMELYKRAAELGDEELVREIFEVLLRIVQKSSSS
B24: il10ra_site1_normal_mot_HHH_b1_01821_000000158_0001_23_39_H_._HHH_b1_01350_af2_0001_0000300008_0000001_0 (protein)
chain: SSSSSSDEEREEAEELLEEAKHVEDPERFIELILEAVRLALRSGDEELLQEIWELFKRKSSSSSS

The binders below were run against il10ra, Q13651 (assay: yeast display titration).
il10ra, Q13651, sequence (Q13651 whole entry): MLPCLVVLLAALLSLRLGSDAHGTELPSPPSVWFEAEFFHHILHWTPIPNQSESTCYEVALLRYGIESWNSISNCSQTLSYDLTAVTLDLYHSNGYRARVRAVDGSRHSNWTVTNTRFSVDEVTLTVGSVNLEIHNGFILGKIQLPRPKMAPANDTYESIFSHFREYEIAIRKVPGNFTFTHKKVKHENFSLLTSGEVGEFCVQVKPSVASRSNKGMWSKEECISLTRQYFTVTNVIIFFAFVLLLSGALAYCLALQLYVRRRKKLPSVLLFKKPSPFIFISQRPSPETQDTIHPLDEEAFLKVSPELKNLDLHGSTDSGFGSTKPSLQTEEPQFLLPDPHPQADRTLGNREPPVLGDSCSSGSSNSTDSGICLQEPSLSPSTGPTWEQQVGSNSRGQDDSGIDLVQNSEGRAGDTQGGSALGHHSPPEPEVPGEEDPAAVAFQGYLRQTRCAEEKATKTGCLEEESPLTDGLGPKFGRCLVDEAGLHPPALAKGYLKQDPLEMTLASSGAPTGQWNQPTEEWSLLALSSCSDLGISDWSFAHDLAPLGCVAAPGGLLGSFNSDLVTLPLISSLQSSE

Apparent Kd, inactive:
B1 no binding seen, B2 no binding seen, B3 no binding seen, B4 no binding seen, B5 no binding seen, B6 no binding seen, B7 no binding seen, B8 no binding seen, B9 no binding seen, B10 no binding seen, B11 no binding seen, B12 no binding seen, B13 no binding seen, B14 no binding seen, B15 no binding seen, B16 no binding seen, B17 no binding seen, B18 no binding seen, B19 no binding seen, B20 no binding seen, B21 no binding seen, B22 no binding seen, B23 no binding seen, B24 no binding seen
